Test in all cases: DAPPL (digital affinity profiling via proximity ligation, sequencing); 10 mM Tris-HCl pH 7.5, 50 mM NaCl, 1 mM DTT, 4% glycerol, room temperature, 30 min; GST-TFs on glutathione beads, 16-mer random dsDNA library, 0.1% formaldehyde crosslink after washing; high values mean tight binding
Test [1] addresses T1, FEV (Homo sapiens, UniProt Q99581 1-238).
T1 sequence: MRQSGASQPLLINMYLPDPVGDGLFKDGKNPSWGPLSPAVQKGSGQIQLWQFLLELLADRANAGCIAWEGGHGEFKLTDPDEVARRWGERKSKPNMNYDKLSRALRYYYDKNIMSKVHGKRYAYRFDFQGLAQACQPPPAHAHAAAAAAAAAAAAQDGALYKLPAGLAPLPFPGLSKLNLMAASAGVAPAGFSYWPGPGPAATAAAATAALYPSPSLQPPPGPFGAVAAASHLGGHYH
The conditions noted are these: protein: recombinant; tags: N-terminal GST; dsDNA, one strand shown. The gist of the method: (§1)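 Binding signal is defined as a hexamer's read frequency for one factor over its frequency for the tag-only sample. To obtain reads, GST-fused human transcription factors were expressed in yeast, captured on glutathione beads, barcoded with DNA and pooled with that sample. Pools met 200 nmole of a 16-mer random double-stranded DNA library in Tris/NaCl/DTT/glycerol buffer for 30 min at room temperature before washing, 0.1% formaldehyde crosslinking, proximity ligation (BsaI/T4 ligase, 1 h, 37 °C), PCR and Illumina NextSeq500 sequencing.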

Test [2] has as its target ETV5 (Homo sapiens, UniProt P41161 1-510). The following applies: protein: recombinant; tags: N-terminal GST; dsDNA, one strand shown. The procedure, abridged:
as §1

In test [3] the target is HSF1 (Homo sapiens, UniProt Q00613 1-529). The following applies: protein: recombinant; tags: N-terminal GST; chain copies: 3; dsDNA, one strand shown. The gist of the method:
as §1

In test [4] the target is T2, SPIC (Homo sapiens, UniProt Q8N5J4 1-248).
T2 sequence: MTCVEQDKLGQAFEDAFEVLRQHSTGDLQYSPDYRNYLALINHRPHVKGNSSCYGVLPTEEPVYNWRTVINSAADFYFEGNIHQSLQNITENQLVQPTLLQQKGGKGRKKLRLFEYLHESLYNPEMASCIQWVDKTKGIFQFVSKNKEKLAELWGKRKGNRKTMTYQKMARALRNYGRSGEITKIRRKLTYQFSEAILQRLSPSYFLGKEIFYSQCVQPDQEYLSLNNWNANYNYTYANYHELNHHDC
The following applies: protein: recombinant; tags: N-terminal GST; dsDNA, one strand shown. The gist of the method:
as §1

For test [5], the target named is ELF4 (Homo sapiens, UniProt Q99607 1-663). The following applies: protein: recombinant; tags: N-terminal GST; dsDNA, one strand shown. The procedure, abridged: as §1
Sequence of ELF4 (Q99607 whole entry): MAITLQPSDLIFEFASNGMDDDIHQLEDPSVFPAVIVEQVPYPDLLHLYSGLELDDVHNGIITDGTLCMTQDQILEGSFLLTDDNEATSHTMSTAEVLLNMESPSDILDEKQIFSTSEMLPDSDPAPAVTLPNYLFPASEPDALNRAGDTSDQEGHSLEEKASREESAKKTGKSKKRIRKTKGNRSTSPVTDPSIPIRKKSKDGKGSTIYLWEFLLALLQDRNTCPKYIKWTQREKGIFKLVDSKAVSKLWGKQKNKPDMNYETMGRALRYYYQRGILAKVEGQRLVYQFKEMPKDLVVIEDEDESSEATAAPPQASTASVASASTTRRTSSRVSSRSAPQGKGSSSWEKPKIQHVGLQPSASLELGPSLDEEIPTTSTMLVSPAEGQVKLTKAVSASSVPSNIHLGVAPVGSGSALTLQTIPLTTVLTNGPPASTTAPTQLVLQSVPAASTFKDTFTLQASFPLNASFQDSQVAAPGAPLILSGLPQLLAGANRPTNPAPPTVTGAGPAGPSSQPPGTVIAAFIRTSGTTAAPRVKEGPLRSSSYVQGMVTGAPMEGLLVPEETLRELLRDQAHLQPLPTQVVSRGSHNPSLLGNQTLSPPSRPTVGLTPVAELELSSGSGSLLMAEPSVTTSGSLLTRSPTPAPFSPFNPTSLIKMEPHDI
Test [6] concerns the target T3, ELK4 (Homo sapiens, UniProt P28324-2 1-405).
T3 sequence: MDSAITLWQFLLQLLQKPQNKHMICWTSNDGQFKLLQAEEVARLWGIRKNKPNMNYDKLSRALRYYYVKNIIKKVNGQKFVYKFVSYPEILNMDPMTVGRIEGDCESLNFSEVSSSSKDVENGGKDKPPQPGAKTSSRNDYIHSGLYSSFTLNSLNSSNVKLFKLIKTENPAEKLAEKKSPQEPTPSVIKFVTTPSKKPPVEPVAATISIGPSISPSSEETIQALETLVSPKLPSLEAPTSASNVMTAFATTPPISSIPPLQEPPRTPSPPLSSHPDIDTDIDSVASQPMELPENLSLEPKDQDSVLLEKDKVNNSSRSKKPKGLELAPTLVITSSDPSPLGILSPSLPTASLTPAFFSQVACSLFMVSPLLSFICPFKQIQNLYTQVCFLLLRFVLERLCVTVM
The conditions noted are these: protein: recombinant; tags: N-terminal GST; dsDNA, one strand shown. The gist of the method:
as §1

Test [7] concerns the target T4, ETV2 (Homo sapiens, UniProt O00321 1-342).
T4 sequence: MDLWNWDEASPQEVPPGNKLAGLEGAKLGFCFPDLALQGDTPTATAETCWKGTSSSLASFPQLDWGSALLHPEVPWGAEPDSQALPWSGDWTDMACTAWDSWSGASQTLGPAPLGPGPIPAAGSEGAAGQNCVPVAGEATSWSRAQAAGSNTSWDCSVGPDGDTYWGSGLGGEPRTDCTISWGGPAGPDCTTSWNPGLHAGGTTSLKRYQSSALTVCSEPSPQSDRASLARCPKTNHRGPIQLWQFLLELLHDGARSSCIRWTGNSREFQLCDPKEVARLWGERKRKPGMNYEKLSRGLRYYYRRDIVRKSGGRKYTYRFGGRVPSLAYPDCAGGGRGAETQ
The conditions noted are these: protein: recombinant; tags: N-terminal GST; dsDNA, one strand shown. The gist of the method: as §1

Test [8] addresses T5, ELF3 (Homo sapiens, UniProt P78545 1-371).
T5 sequence: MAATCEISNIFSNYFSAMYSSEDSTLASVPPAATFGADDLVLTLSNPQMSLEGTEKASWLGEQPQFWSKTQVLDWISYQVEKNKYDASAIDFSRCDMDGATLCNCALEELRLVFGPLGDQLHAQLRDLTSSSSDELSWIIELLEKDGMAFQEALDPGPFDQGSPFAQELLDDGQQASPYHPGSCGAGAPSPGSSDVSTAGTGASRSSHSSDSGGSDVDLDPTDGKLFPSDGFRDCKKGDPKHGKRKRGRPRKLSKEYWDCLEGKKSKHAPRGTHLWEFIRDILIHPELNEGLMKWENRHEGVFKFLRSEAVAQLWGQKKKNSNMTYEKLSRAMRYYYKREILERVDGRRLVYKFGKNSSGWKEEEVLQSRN
The following applies: protein: recombinant; tags: N-terminal GST; dsDNA, one strand shown. The gist of the method: as §1

In test [9] the target is CRX (Homo sapiens, UniProt O43186 1-299). The conditions noted are these: protein: recombinant; tags: N-terminal GST; dsDNA, one strand shown. The gist of the method:
as §1

The target in test [10] is ETV1 (Homo sapiens, UniProt P50549 1-477). The conditions noted are these: protein: recombinant; tags: N-terminal GST; dsDNA, one strand shown. The gist of the method:
as §1

For test [11], the target named is T6, ERF (Homo sapiens, UniProt P50548 1-548).
T6 sequence: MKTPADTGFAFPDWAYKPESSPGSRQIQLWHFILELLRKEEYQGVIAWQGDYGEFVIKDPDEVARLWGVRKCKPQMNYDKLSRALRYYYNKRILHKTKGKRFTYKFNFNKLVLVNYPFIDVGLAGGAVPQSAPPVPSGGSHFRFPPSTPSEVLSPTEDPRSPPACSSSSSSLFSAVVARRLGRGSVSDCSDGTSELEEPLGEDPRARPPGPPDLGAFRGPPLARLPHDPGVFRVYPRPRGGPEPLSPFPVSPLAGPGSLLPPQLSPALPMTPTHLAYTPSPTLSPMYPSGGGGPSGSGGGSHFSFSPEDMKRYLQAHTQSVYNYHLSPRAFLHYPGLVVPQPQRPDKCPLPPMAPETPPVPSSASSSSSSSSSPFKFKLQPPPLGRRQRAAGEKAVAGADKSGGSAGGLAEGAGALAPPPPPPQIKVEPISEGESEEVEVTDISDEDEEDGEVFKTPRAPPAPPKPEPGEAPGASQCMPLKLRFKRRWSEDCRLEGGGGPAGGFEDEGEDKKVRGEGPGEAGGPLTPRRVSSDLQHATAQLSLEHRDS
The conditions noted are these: protein: recombinant; tags: N-terminal GST; dsDNA, one strand shown. The gist of the method:
as §1

The target in test [12] is T7, ETV3L (Homo sapiens, UniProt Q6ZN32 1-361).
T7 sequence: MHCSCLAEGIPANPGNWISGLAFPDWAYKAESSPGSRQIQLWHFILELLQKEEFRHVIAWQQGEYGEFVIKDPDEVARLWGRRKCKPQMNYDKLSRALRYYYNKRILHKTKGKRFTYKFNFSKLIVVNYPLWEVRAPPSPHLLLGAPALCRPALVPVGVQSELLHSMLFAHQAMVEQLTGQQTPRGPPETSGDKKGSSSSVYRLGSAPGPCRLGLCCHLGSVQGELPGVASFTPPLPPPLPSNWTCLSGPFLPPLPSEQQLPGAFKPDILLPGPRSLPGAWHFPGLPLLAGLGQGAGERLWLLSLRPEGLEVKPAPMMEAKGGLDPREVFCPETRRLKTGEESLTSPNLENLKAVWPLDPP
The following applies: protein: recombinant; tags: N-terminal GST; dsDNA, one strand shown. The procedure, abridged: as §1

Test [13] has as its target T8, ETS2 (Homo sapiens, UniProt P15036 1-469).
T8 sequence: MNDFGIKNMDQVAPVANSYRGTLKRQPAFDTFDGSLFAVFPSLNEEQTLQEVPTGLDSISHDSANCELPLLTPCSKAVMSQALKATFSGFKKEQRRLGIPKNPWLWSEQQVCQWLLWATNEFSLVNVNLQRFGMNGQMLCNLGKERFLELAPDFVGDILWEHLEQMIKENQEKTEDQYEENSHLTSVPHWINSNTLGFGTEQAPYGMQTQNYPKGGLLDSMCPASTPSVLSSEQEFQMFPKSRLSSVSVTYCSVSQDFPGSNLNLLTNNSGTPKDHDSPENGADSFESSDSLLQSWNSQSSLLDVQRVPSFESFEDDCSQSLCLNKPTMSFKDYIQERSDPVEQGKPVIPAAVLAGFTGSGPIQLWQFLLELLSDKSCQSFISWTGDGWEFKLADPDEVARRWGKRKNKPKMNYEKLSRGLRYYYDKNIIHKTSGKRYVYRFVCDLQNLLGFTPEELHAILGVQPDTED
The conditions noted are these: protein: recombinant; tags: N-terminal GST; dsDNA, one strand shown. The gist of the method: as §1

Test [14] addresses T9, SPDEF (Homo sapiens, UniProt O95238 1-335).
T9 sequence: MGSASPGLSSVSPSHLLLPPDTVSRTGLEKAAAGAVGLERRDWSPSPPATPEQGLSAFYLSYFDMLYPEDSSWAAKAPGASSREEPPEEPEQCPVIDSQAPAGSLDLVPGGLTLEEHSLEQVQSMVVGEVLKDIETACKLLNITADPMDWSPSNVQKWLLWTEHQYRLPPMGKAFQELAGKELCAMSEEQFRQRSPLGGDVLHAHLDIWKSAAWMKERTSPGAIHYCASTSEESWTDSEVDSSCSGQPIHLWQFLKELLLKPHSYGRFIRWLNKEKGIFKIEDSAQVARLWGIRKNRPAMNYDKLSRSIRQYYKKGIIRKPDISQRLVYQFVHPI
The following applies: protein: recombinant; tags: N-terminal GST; dsDNA, one strand shown. The procedure, abridged: as §1

Test [15] addresses T10, ETV7 (Homo sapiens, UniProt Q9Y603 1-341).
T10 sequence: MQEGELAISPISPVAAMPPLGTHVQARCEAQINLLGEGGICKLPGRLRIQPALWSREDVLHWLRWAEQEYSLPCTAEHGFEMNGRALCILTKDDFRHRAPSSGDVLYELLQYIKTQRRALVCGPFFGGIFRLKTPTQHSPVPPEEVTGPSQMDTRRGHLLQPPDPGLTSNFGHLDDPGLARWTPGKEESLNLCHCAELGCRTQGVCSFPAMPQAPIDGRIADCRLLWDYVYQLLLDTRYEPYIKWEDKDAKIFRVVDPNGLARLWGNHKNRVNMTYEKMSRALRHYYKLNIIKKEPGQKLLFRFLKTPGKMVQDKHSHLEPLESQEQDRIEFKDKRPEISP
The conditions noted are these: protein: recombinant; tags: N-terminal GST; dsDNA, one strand shown. The gist of the method: as §1

Test [16] concerns the target T11, ELF5 (Homo sapiens, UniProt Q9UKW6-2 1-255).
T11 sequence: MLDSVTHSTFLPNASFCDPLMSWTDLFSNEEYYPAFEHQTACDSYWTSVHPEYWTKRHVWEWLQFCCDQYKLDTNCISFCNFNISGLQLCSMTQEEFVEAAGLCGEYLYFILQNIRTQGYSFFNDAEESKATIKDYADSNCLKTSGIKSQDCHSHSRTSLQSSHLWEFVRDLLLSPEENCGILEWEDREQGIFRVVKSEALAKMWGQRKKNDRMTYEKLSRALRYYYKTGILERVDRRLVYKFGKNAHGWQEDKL
The conditions noted are these: protein: recombinant; tags: N-terminal GST; dsDNA, one strand shown. The gist of the method: as §1

Test [17] has as its target T12, ETV3 (Homo sapiens, UniProt P41162-2 1-143).
T12 sequence: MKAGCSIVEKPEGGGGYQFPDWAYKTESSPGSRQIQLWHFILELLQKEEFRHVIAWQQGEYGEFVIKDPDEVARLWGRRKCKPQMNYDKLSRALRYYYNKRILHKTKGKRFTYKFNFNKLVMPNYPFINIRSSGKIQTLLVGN
The following applies: protein: recombinant; tags: N-terminal GST; dsDNA, one strand shown. The procedure, abridged:
as §1

Test [18] concerns the target ETV6 (Homo sapiens, UniProt P41212 1-452). The conditions noted are these: protein: recombinant; tags: N-terminal GST; dsDNA, one strand shown. The gist of the method: as §1

In paper PMC7862700, “An all-to-all approach to the identification of sequence-specific readers for epigenetic DNA modifications on cytosine” one finds binding signal data, which are given here for one sequence.

Sequence of CRX (O43186 whole entry): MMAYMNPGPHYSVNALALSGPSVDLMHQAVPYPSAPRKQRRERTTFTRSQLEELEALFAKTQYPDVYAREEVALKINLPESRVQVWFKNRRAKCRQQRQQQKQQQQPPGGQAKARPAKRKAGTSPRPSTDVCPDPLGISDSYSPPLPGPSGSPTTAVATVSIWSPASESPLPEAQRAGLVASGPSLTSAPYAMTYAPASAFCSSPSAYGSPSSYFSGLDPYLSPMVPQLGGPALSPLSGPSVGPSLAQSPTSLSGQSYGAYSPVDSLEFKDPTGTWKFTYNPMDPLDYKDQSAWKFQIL
Sequence of ETV6 (P41212 whole entry): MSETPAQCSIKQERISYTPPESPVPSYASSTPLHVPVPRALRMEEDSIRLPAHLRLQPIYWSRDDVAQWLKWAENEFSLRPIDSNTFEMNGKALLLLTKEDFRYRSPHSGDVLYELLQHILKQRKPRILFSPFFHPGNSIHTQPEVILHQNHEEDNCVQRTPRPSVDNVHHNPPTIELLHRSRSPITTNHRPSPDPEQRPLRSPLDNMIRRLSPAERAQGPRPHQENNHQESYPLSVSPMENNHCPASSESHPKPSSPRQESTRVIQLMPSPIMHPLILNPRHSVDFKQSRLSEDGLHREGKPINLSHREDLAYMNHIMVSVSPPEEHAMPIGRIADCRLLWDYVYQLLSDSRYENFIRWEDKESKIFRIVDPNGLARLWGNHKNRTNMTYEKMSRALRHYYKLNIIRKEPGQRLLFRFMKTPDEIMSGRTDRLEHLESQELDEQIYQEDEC
Sequence of ETV1 (P50549 whole entry): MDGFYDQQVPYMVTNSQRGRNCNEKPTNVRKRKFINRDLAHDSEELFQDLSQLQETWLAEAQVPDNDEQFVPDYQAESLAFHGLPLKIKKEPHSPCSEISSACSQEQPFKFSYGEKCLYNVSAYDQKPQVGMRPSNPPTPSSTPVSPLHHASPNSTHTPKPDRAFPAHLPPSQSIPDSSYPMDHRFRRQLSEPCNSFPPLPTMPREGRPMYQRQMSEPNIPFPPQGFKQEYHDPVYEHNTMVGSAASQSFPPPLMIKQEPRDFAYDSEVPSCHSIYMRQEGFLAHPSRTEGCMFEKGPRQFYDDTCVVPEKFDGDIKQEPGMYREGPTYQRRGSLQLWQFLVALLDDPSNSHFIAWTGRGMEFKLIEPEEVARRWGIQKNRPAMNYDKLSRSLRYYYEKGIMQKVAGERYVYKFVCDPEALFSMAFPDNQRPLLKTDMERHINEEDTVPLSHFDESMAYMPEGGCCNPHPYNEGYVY
Sequence of HSF1 (Q00613 whole entry): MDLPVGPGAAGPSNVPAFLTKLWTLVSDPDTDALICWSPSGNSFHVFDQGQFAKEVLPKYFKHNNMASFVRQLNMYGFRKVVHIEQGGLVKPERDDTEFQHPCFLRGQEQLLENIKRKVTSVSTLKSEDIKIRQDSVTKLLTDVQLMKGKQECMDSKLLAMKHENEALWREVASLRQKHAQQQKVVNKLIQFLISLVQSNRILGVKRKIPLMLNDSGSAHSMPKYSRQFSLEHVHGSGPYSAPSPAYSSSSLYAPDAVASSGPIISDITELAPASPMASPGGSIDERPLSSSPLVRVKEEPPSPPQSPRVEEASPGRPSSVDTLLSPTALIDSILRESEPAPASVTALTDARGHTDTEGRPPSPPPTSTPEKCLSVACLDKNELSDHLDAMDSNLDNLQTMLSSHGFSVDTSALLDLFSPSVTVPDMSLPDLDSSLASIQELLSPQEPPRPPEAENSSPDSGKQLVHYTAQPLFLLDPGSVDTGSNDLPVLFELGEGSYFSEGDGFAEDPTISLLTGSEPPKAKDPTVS
Sequence of ETV5 (P41161 whole entry): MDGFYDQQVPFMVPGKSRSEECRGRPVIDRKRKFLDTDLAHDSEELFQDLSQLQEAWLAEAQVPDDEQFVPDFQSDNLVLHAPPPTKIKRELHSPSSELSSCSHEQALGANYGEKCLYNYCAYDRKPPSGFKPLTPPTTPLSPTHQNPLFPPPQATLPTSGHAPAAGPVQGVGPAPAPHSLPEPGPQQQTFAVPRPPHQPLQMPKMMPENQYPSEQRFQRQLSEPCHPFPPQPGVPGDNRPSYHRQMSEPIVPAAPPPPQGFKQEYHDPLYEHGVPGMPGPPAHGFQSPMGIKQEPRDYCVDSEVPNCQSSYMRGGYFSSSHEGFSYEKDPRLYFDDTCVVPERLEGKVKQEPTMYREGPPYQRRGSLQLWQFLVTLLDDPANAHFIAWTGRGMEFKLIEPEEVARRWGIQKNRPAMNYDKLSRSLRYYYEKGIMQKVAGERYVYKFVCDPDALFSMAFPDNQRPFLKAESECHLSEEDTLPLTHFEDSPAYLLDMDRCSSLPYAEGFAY

For TATGGA, the binding signal in [1] is 1.05 fold enrichment (6-mer frequency, TF over GST control); in test [2], 1.12 fold enrichment (6-mer frequency, TF over GST control); in test [3] it was 1.33 fold enrichment (6-mer frequency, TF over GST control); in [4], 1.14 fold enrichment (6-mer frequency, TF over GST control); in test [5], 1.07 fold enrichment (6-mer frequency, TF over GST control); in test [6], 1 fold enrichment (6-mer frequency, TF over GST control). Moreover, the binding signal in [7] was 1.25 fold enrichment (6-mer frequency, TF over GST control); in test [8], 1.15 fold enrichment (6-mer frequency, TF over GST control); in test [9], 1.4 fold enrichment (6-mer frequency, TF over GST control); in [10], 1.12 fold enrichment (6-mer frequency, TF over GST control); in [11], 1.16 fold enrichment (6-mer frequency, TF over GST control); in [12], 1.13 fold enrichment (6-mer frequency, TF over GST control). In addition, the binding signal in [13] was 1.12 fold enrichment (6-mer frequency, TF over GST control); in [14], 1.18 fold enrichment (6-mer frequency, TF over GST control); in test [15], 1.26 fold enrichment (6-mer frequency, TF over GST control); in test [16], 1.08 fold enrichment (6-mer frequency, TF over GST control); in test [17] it was 1.22 fold enrichment (6-mer frequency, TF over GST control); in test [18], 1.05 fold enrichment (6-mer frequency, TF over GST control).
